Structures are written as SMILES. A number with no mark means an inactive call. No rule for the calls is given here.

The assay deals with Pantothenate synthetase (Mycobacterium tuberculosis (strain ATCC 25618 / H37Rv)) (UniProt P9WIL5). Put plainly: Recombinant Mtb pantothenate synthetase (PanC) inhibitors, coupled enzyme, confirmatory (AID 375).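 Also: 0% = full reaction with vehicle and 100% = no enzyme background.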 The settings on record: coupled enzyme assay; at 10 µM, active compounds read high.
Pantothenate synthetase (Mycobacterium tuberculosis (strain ATCC 25618 / H37Rv)), sequence (P9WIL5 whole entry, looked up): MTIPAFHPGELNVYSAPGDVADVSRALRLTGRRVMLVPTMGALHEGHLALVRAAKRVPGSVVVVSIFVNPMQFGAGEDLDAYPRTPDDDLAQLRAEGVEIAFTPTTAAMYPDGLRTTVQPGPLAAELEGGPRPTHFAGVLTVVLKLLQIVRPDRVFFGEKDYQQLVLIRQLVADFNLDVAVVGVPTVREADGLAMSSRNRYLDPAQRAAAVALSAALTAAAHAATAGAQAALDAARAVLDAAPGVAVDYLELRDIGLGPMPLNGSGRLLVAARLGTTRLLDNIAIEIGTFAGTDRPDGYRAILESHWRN
The term inhibition denotes the share of the control response that was lost under treatment. On to `c1ccc2c(c1)ccc1nnc(-c3ccc4c(c3)OCO4)n12`, for which the inhibition is 2%.

For the compound `COc1ccc2c(c1OC)C(=O)OC2CC(=O)c1ccc(O)cc1` (stereo not given), the inhibition was 0%.

On to `Clc1cc2c(c(Cn3cnc4ccccc43)c1)OCOC2`, for which the inhibition was 0%.

Turning to `Cc1ccc2c(c1)C1CCCC3C1N2CC(=O)N3Cc1ccccc1` (stereo not given), the inhibition was 0%.

For `O=C1CC(Cc2ccccc2)C(=O)N1CCCn1ccnc1` (stereo not given), the inhibition was 0%.

For `COc1ccc(N(CC(=O)O)S(=O)(=O)c2ccc(OC)c(OC)c2)cc1`, the inhibition was 5%.

Consider `CC1CCC(NC(=O)C2CCN(c3cnccn3)CC2)CC1` (stereo not given), for which the inhibition was 0%.

For the compound `O=C(Nc1cccc(-c2nnc(-c3ccccc3)o2)c1)C1CCCCC1`, the inhibition is 0%.

With `CC1CCc2cc(F)cc3c(O)c(C(=O)Nc4cnccn4)c(=O)n1c23` (stereo not given), the inhibition was 0%.

Consider `Cc1cc(/C=N/n2cnnc2)c(C)n1-c1ccc(Cl)cc1Cl`, for which the inhibition was 1%.

With `COc1cccc(NS(=O)(=O)c2cc(C)sc2C)c1`, the inhibition was 0%.

With `COC(=O)c1cnc2c(C(F)(F)F)cccc2c1OC`, the inhibition was 2%.

Take `CCOC(=O)C1CCN(C(=O)Nc2ccc3nc(C)c(C)nc3c2)CC1`: the inhibition was 0%.

With `Cc1cc2c(cc1C)-c1nnnn1C(C)(C)C2`, the inhibition was 4%.

Take `COC(=O)COc1nc(C)c(Br)c(OC)n1`: the inhibition was 0%.

In the case of `CCOC(=O)C1CCCN(C(=O)Cc2ccc(OC)c(OC)c2)C1` (stereo not given), the inhibition was 0%.

With `O=C1CC(Cc2ccccc2)C(=O)N1CCc1ccc2c(c1)OCO2` (stereo not given), the inhibition is 3%.

`Nc1sccc1C(=O)c1ccccc1`: the inhibition is 4%.

As to `CN(C(=O)c1c(Cl)nc2sccn12)C1CCCCC1`, the inhibition is 0%.

Consider `Cc1cc(C)nc(SCc2nnc(SCC(=O)Nc3ncc(C)s3)n2Cc2ccco2)n1`, for which the inhibition was 0%.

Consider `Cc1ccccc1NS(=O)(=O)c1cc(S(C)(=O)=O)ccc1Cl`, for which the inhibition was 0%.

Turning to `CN(Cc1ccccc1)S(=O)(=O)c1ccc(S(=O)(=O)N2CCN(CCC#N)CC2)cc1`, the inhibition was 0%.

As for `COCCCN1C(=O)C(O)=C(C(=O)c2ccco2)C1c1ccc(Br)cc1` (stereo not given), the inhibition was 6%.

As for `O=C(C1CC1)N1CCc2cc(S(=O)(=O)N(CCO)Cc3ccccc3)ccc21`, the inhibition was 0%.

Take `O=C(C1CCCN(S(=O)(=O)c2cccs2)C1)N1CCc2ccccc2C1` (stereo not given): the inhibition was 9%.

Consider `COc1cccc(C(=O)Nc2ccc(NC(C)=O)cn2)c1`, for which the inhibition is 0%.

For the compound `c1nc(NCC2CCCO2)c2[nH]cnc2n1` (stereo not given), the inhibition is 0%.

Take `COCCN1C(=O)C(=O)/C(=C(/O)c2cccc(S(=O)(=O)N(C)C)c2)C12C(=O)N(C)c1ccccc12` (stereo not given): the inhibition is 8%.

On to `CC(C)(C)C(=O)NC1CCN(C(=O)N2CCCC2)CC1`, for which the inhibition is 6%.

For `CCOC(=O)C1=C(C)Nc2nc(SCC(=O)OC)nn2C1c1cc(F)cc(F)c1` (stereo not given), the inhibition is 3%.

`COc1ccc(-c2ccc(-c3nnc(-c4ccncc4)o3)cc2)cc1`: the inhibition was 4%.

`Cc1nn(C)c(C)c1NC(=O)CCSc1nc(-c2ccco2)cc(C(F)(F)F)n1`: the inhibition is 6%.

Take `CCn1c(SCC(=O)Nc2cc(C)ccc2C)nc2c(c1=O)SC(C)C2` (stereo not given): the inhibition is 0%.

As to `O=C(Nc1ccc2c(c1)OCO2)c1nn(-c2ccccc2)c(=O)c2ccccc12`, the inhibition is 3%.

As to `Cc1cccc(Nc2nc(N)nc(CN3CCC(C(N)=O)CC3)n2)c1C`, the inhibition was 0%.

Consider `CCC(NC(=O)Nc1cc(OC)c(OC)c(OC)c1)(C(F)(F)F)C(F)(F)F`, for which the inhibition was 3%.

As for `Cc1nc2ccccc2n1CCC(=O)Nc1cccc(F)c1`, the inhibition was 4%.

`Cc1ccc(-c2nnc(SCC(=O)N3CC(C)CC(C)C3)o2)cc1C` (stereo not given): the inhibition was 0%.

Consider `CC(C)c1nnc(SCC(=O)NCc2ccco2)n1C`, for which the inhibition was 0%.

Turning to `COc1cccc(C(c2nnnn2Cc2ccccc2)N2CCN(C(=O)c3ccco3)CC2)c1OC` (stereo not given), the inhibition was 4%.

Values taken from PubChem BioAssay.
